Data reported in PubChem BioAssay (EPA / NIEHS).
Records with an inconclusive call do not appear. The source holds several records for some structures; these can differ, active in one and inactive in another. Calls of active or inactive are those of the source. How the source made its calls, unless noted: active means hit-call score of the fitted dose curve at least 0.9, where 1 is the maximum; inactive means score below 0.9.

Tests used:
[1] = biological target: Nuclear respiratory factor 1 (Homo sapiens) (UniProt Q16656); experiment: ATG_NRF1_CIS: Attagene CIS-FACTORIAL HepG2 Assay for human Nuclear Respiratory Factor 1 (NRF1) Orphan Gene (AID 2282987); details: HepG2 NRF1 cis-element reporter, Attagene multiplex; actives raise or lower the signal
Sequence of Nuclear respiratory factor 1 (Homo sapiens) (Q16656 whole entry, looked up): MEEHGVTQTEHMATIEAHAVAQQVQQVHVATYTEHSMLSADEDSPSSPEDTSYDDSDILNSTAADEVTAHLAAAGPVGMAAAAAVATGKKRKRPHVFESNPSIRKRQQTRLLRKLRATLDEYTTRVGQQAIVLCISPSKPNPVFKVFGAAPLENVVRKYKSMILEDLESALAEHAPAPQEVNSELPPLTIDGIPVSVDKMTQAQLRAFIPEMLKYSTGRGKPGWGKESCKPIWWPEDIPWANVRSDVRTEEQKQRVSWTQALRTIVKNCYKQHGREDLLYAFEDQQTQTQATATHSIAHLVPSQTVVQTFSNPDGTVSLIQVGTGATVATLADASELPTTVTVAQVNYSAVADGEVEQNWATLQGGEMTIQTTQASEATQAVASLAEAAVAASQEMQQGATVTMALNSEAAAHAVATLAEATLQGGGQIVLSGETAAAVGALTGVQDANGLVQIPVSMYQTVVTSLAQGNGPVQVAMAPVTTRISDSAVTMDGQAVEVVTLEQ
In short: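 Multiplexed cis-reporter assay, HepG2 cells, 24 h treatment. Total RNA → oligo(dT) RT → PCR with reporter-specific primers → 6-FAM primer extension → HpaI cut → CE. Bidirectional fit vs DMSO.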

[2] = ATG_NFI_CIS: Attagene CIS-FACTORIAL HepG2 Assay for human Nuclear Factor I (NFI) (AID 2282989); details: HepG2 cis-regulatory reporter, NFI response element transcription; actives raise or lower the signal
In short: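 Multiplexed cis-reporter system in human HepG2 cells reports native TF activity as reporter mRNA induction 24 h post-dose. Fragments labelled with 6-FAM, HpaI-digested and resolved by capillary electrophoresis; activity fitted both directions versus DMSO.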

[3] = biological target: Myc proto-oncogene protein (Homo sapiens) (UniProt P01106); experiment: ATG_Myc_CIS: Attagene CIS-FACTORIAL HepG2 Assay for human Myelocytomatosis (Myc) Proto-Oncogene Transcription Factor (AID 2282990); details: HepG2, Attagene cis-reporter transcription factor activity; actives raise or lower the signal
Sequence of Myc proto-oncogene protein (Homo sapiens) (P01106 whole entry, looked up, the tested form may be a part): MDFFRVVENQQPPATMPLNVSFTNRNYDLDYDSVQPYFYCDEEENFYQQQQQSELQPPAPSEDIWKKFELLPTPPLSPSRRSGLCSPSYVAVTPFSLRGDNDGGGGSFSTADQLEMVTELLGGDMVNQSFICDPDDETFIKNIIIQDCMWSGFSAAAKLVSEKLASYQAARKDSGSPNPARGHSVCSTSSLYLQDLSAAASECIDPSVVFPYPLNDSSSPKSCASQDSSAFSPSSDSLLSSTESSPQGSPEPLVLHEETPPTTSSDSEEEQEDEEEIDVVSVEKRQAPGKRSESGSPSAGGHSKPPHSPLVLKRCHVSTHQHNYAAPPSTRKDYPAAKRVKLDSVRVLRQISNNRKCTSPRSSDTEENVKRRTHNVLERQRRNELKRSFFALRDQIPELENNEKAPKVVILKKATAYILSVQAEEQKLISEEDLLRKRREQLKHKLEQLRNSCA
In short: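 Fluorescence intensity of reporter-specific cDNA fragments, separated by capillary electrophoresis, gives the signal. Transfected HepG2 cells carrying cis-promoter reporter constructs are incubated with compound for 24 h; DMSO serves as baseline.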

[4] = ATG_NF_kB_CIS: Attagene CIS-FACTORIAL HepG2 Assay for human Nuclear Factor Kappa B (NF-kB) (AID 2282991); details: HepG2 Attagene cis-factorial NF-kB reporter mRNA; actives raise or lower the signal
In short: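 Transient MRTU transfection of human HepG2 liver cells → 24 h chemical exposure → total RNA, oligo(dT) RT → PCR, 6-FAM primer extension, HpaI digest 2 h 37 C → CE fragment analysis. Bidirectional fitting, DMSO negative control.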

[5] = ATG_NRF2_ARE_CIS: Attagene CIS-FACTORIAL HepG2 Assay for human Nuclear Factor Erythroid 2 Related Factor 2 (NFR2) response to Antioxidant Response Elements (ARE) (AID 2282992); details: HepG2 Attagene ARE/NRF2 reporter, transcription factor activity; actives raise or lower the signal
In short: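 Endogenous transcription factor activity in human liver HepG2 cells is tracked via a cis-element-driven reporter within a multiplexed set. mRNA induction is read by RT-PCR and capillary electrophoresis after 24 h, with DMSO as baseline.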

[6] = ATG_Oct_MLP_CIS: Attagene CIS-FACTORIAL HepG2 Assay for human Octamer-Binding Transcription Factor (Oct) (AID 2282993); details: HepG2 Attagene cis-factorial Oct reporter, mRNA; actives raise or lower the signal
In short: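 After 24 h compound exposure, transfected HepG2 cells were lysed for total RNA; reporter-specific cDNA was PCR-amplified, fluorescently labelled and sized by capillary electrophoresis. Bidirectional curve fitting used DMSO as baseline.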

[7] = biological target: Cellular tumor antigen p53 (Homo sapiens) (UniProt P04637); experiment: ATG_p53_CIS: Attagene CIS-FACTORIAL HepG2 Assay for human p53 Transcription Factor (AID 2282994); details: HepG2 p53 cis-element reporter, Attagene mRNA; actives raise or lower the signal
Sequence of Cellular tumor antigen p53 (Homo sapiens) (P04637 whole entry, looked up, the tested form may be a part): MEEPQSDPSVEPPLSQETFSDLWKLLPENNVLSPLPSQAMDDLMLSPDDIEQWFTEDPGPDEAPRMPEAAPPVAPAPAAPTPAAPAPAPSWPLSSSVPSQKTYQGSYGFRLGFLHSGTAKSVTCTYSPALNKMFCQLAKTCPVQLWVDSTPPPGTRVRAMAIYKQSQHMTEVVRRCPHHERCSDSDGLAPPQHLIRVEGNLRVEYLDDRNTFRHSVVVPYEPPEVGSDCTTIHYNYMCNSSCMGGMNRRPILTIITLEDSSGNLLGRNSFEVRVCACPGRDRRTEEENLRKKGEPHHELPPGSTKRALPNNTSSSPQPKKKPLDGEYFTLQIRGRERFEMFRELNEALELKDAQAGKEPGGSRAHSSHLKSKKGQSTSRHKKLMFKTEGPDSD
In short: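 Steps: transfect HepG2 with multiplexed cis reporter constructs; dose chemicals 24 h; extract RNA, reverse-transcribe, PCR-amplify reporter sequences; FAM-label, HpaI-digest, resolve fragments by CE. Activity fitted both directions relative to DMSO.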

[8] = BSK_3C_TissueFactor: BioMAP Diversity Plus: 3C Assay for Tissue Factor Biomarker Activity (AID 2282997); details: BioMAP 3C HUVEC, tissue factor biomarker readout; actives raise or lower the signal
In short: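 Tissue factor on primary human umbilical vein endothelium was read by ELISA 24 h after dosing, gain or loss relative to DMSO. Cytotoxicity ran alongside via SRB (0.1%, TCA-fixed, 560 nm).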

[9] = BSK_3C_uPAR: BioMAP Diversity Plus: 3C Assay for Urokinase-type plasminogen activator receptor (uPAR) Biomarker Activity (AID 2282998); details: BioMAP 3C HUVEC, uPAR biomarker ELISA; actives raise or lower the signal
In short: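 Values derive from bidirectional curve fitting relative to DMSO, which served as baseline of activity. uPAR was measured by ELISA in human umbilical vein endothelial primary cultures 24 h after compound addition.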

[10] = BSK_3C_VCAM1: BioMAP Diversity Plus: 3C Assay for Vascular cell adhesion molecule 1 (VCAM1) Biomarker Activity (AID 2282999); details: BioMAP 3C HUVEC, VCAM1 ELISA, cytokine-stimulated; actives raise or lower the signal
In short: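 HUVEC primary cells, 24 h compound exposure; VCAM-1 by ELISA; gain/loss of signal fitted bidirectionally vs DMSO baseline.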

[11] = BSK_4H_Eotaxin3: BioMAP Diversity Plus: 4H Assay for Eotaxin 3 Biomarker Activity (AID 2283000); details: primary human endothelial cells (HUVEC); actives raise or lower the signal;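 further: CCL26 protein level quantified by ELISA in parallel with SRB cytotoxicity check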
In short: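 Human umbilical vein endothelial cells (BSK_4H system) dosed with test chemical; Eotaxin-3 (CCL26) measured by ELISA 24 h after dosing. Bidirectional curve fitting relative to DMSO negative control as baseline.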

[12] = biological target: human Peroxisome Proliferator-activated Receptor alpha (PPARa), PPARA (gene 5465) (UniProt Q07869); experiment: ATG_PPARa_TRANS: Attagene TRANS-FACTORIAL HepG2 Assay for human Peroxisome Proliferator-activated Receptor alpha (PPARa) (AID 2283001; active means hit-call score of the fitted dose curve at least 0.9, where 1 is the maximum)
Sequence of human Peroxisome Proliferator-activated Receptor alpha (PPARa), PPARA (gene 5465) (Q07869 whole entry, looked up): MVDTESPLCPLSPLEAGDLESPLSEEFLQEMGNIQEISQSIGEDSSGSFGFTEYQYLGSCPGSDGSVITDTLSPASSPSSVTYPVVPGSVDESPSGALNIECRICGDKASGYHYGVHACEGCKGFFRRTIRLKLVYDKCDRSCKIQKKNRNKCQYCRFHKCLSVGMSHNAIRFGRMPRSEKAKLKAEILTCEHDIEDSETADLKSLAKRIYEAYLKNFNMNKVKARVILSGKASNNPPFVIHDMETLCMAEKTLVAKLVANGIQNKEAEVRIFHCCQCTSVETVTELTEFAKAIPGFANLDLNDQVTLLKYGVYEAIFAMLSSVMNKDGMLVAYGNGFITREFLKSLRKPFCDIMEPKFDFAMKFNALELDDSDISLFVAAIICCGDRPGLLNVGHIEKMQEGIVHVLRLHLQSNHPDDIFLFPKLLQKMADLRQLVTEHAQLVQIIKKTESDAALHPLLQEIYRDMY
In short: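 HepG2, transient MRTU transfection, 24 h treatment. RT-PCR → FAM labelling → capillary electrophoresis. Fit vs DMSO, positive direction.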

[13] = read-out: Intercellular Adhesion Molecule 1 (ICAM1), ICAM1 (gene 3383); experiment: BSK_3C_ICAM1: BioMAP Diversity Plus: 3C Assay for Intercellular Adhesion Molecule 1 (ICAM1) Biomarker Activity (AID 2283003); details: primary human endothelial cells (HUVEC); actives raise or lower the signal
In short: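 Chemicals are dosed onto primary human umbilical vein endothelium (3C system). After 24 h, ICAM-1 is measured by ELISA, and responses are fitted bidirectionally relative to DMSO.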

[14] = BSK_3C_Proliferation: Cell Proliferation Assessment in the BioMAP Diversity Plus: 3C Assay (AID 2283006); details: primary human endothelial cells (HUVEC);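 on AC50: potency may reflect either rise or fall in cell number versus DMSO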
In short: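 Cells (human umbilical vein endothelial, sub-confluent) receive test chemical; after 48 h they are fixed in 10% trichloroacetic acid, stained with 0.1% SRB and read at 560 nm. Activity is referenced to DMSO, fitting increases and decreases.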

[15] = biological target: Peroxisome proliferator-activated receptor gamma (Homo sapiens) (UniProt P37231); experiment: ATG_PPARg_TRANS: Attagene TRANS-FACTORIAL HepG2 Assay for human Peroxisome Proliferator-activated Receptor-gamma (PPARg) (AID 2283007; active means hit-call score of the fitted dose curve at least 0.9, where 1 is the maximum)
Sequence of Peroxisome proliferator-activated receptor gamma (Homo sapiens) (P37231 whole entry, looked up, the tested form may be a part): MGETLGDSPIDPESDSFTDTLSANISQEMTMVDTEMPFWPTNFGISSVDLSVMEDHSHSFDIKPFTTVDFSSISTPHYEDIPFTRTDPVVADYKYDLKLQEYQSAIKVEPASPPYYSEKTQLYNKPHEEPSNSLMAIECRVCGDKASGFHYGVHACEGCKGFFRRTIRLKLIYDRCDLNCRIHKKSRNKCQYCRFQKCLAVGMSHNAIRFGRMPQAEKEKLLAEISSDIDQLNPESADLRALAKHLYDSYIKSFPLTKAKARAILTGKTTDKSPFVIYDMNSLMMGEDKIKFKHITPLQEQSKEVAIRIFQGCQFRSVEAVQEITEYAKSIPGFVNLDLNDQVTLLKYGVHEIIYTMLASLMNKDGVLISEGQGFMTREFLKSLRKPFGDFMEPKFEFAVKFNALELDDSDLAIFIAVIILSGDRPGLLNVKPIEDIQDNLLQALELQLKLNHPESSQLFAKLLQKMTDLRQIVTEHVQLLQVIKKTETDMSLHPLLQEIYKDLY
In short: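 Transient transfection of HepG2 with GAL4-UAS-driven reporter units; chemical dosing 24 h; total RNA → oligo(dT) RT → PCR with reporter primers → 6-FAM primer extension → HpaI digest 2 h 37 C → capillary electrophoresis. Positive direction vs DMSO.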

[16] = biological target: Nuclear receptor subfamily 1 group I member 2 (Homo sapiens) (UniProt O75469); experiment: ATG_PXR_TRANS: Attagene TRANS-FACTORIAL HepG2 Assay for human Pregnane X Receptor (PXR) (AID 2283008; active means hit-call score of the fitted dose curve at least 0.9, where 1 is the maximum)
Sequence of Nuclear receptor subfamily 1 group I member 2 (Homo sapiens) (O75469 whole entry, looked up, the tested form may be a part): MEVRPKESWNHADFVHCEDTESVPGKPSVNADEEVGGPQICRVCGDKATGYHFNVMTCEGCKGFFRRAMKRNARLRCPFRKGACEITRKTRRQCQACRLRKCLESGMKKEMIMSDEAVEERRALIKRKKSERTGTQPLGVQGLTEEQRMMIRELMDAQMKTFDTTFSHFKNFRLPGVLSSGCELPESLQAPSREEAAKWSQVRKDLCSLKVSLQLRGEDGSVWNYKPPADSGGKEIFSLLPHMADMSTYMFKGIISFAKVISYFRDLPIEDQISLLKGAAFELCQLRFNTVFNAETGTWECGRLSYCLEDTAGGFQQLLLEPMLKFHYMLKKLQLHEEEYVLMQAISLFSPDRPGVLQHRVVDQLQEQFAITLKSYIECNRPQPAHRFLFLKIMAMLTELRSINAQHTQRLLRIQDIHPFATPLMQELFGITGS
In short: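 HepG2 transfected (FuGene 6) with GAL4-UAS reporter units + PXR-Gal4 chimera; dosed 24 h. Total RNA → oligo(dT) RT → PCR → 6-FAM primer extension → HpaI cut → CE. Gain-of-signal vs DMSO.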

[17] = biological target: human Peroxisome Proliferator-activated Receptor delta (PPARd), PPARD (gene 5467) (UniProt Q03181); experiment: ATG_PPARd_TRANS: Attagene TRANS-FACTORIAL HepG2 Assay for human Peroxisome Proliferator-activated Receptor delta (PPARd) (AID 2283002; active means hit-call score of the fitted dose curve at least 0.9, where 1 is the maximum)
Sequence of human Peroxisome Proliferator-activated Receptor delta (PPARd), PPARD (gene 5467) (Q03181 whole entry, looked up, the tested form may be a part): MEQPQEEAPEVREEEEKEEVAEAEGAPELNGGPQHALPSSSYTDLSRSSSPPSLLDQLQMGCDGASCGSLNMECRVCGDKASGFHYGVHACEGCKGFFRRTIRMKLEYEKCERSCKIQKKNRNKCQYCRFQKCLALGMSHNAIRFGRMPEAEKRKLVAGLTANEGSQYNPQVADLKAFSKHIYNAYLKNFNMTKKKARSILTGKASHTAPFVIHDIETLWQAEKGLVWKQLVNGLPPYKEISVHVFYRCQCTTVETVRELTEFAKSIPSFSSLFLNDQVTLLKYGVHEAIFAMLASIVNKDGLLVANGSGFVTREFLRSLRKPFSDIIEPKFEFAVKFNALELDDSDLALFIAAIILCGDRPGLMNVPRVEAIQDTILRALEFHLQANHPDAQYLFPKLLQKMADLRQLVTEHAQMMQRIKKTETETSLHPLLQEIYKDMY
In short: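 Fluorescence from capillary electrophoresis of labelled RT-PCR reporter fragments gives the signal; DMSO sets baseline. Cells: HepG2 transiently carrying GAL4-UAS reporter units plus chimeric nuclear receptor-Gal4 proteins, exposed to chemicals for 24 h.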

[18] = biological target: Retinoic acid receptor alpha (Homo sapiens) (UniProt P10276); experiment: ATG_RARa_TRANS: Attagene TRANS-FACTORIAL HepG2 Assay for human Retinoic Acid Receptor alpha (RARa) (AID 2283005; active means hit-call score of the fitted dose curve at least 0.9, where 1 is the maximum)
Sequence of Retinoic acid receptor alpha (Homo sapiens) (P10276 whole entry, looked up, the tested form may be a part): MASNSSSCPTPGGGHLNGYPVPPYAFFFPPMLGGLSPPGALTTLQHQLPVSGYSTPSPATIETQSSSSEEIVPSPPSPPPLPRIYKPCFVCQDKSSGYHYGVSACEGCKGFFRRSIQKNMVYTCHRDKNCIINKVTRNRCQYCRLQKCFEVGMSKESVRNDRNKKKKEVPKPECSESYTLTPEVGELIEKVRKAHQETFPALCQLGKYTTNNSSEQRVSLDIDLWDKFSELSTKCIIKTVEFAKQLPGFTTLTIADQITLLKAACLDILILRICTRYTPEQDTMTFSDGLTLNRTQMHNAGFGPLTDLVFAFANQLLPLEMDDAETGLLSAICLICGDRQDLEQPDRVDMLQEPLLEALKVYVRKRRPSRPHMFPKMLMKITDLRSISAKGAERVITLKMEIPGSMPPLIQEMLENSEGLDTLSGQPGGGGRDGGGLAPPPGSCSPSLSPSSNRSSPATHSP
In short: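 HepG2 transiently transfected with multiplex GAL4-UAS reporter units including a human RARa–GAL4 chimera; 24 h compound exposure. Reporter mRNA quantified by RT-PCR, 6-FAM labeling and capillary electrophoresis; gain of signal versus DMSO.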

[19] = biological target: human Retinoic Acid Receptor gamma (RARg), RARG (gene 5916) (UniProt P13631); experiment: ATG_RARg_TRANS: Attagene TRANS-FACTORIAL HepG2 Assay for human Retinoic Acid Receptor gamma (RARg) (AID 2283009; active means hit-call score of the fitted dose curve at least 0.9, where 1 is the maximum)
Sequence of human Retinoic Acid Receptor gamma (RARg), RARG (gene 5916) (P13631 whole entry, looked up, the tested form may be a part): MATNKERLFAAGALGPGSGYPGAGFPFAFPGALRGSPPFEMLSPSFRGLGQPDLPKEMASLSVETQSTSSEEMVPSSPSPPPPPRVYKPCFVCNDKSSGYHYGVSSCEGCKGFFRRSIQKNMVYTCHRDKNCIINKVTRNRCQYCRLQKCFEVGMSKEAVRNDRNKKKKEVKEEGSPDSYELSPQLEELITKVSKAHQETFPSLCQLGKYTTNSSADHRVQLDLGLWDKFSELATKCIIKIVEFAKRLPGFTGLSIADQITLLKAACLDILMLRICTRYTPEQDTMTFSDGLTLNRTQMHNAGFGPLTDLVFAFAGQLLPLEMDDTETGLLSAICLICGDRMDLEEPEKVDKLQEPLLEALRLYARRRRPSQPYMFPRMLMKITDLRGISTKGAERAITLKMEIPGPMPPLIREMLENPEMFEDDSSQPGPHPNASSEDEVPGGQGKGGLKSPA
In short: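 TRANS format measured activity of exogenous NR-GAL4 fusion (RARg) in transfected HepG2 liver cells after 24 h dosing. Induced reporter RNA was detected by RT-PCR/capillary electrophoresis fluorescence, analysed in the positive direction against DMSO.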

Measured: AC50

FC(F)(F)C(F)(F)C(F)(F)CC1CO1 (centres undefined)
not listed: [17] | [18] | [19]
inactive: all other assays above

OCC(F)(F)C(F)(F)C(F)(F)C(F)(F)C(F)(F)C(F)(F)CO
active: [14] 15.6 µM
inactive: [1] | [2] | [3] | [4] | [5] | [6] | [7] | [8] | [9] | [10] | [11] | [12] | [13] | [14] | [15] | [16]

O=C(O)CCC(F)(F)C(F)(F)C(F)(F)F
not listed: [16] | [17] | [18] | [19]
inactive: all other assays above

NC(=O)C(F)(F)C(F)(F)C(F)(F)F
not listed: [15] | [16] | [17] | [18] | [19]
inactive: all other assays above

Cc1cnccn1
not listed: [12] | [15]
inactive: all other assays above

CCN(CC)c1ccc(C=O)c(O)c1
active: [7] 70.5 µM | [15] 15.3 µM
not listed: [12] | [17] | [18] | [19]
inactive: all other assays above

NC(O)(C(F)(F)F)C(F)(F)F
not listed: [12] | [15] | [18] | [19]
inactive: all other assays above
